The campaign covered roughly 5,500 compounds. About 2,000 (36%) were called active. Inconclusive results (about 18%) are left out. No stated cut-off is given here; in the data, active means normalized growth mostly below about 0.91 (no sharp cut-off); inconclusive means no clear call, values can overlap the other calls; inactive means mostly above about 0.92. Some of the results follow.
Test: chemical genetic growth profiling, strain panel (AID 1159580);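 further: tested at 20 µM; growth read once vehicle control cultures reached saturation at 30 °C; 1 = growth at the plate median or of vehicle wells; lower values mean less growth of the strain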
Conditions: growth OD

Measured: normalized growth

CN(C)CCc1c[nH]c2ccc(CS(=O)(=O)N3CCCC3)cc12
inactive: S. cerevisiae deletion strains, locus YJR075W, strain HOC1, hits give low values 1 | S. cerevisiae deletion strains, locus YKL009W, strain mrt4, hits give low values 0.992 | S. cerevisiae deletion strains, locus YKL068W, hits give low values 0.987 | S. cerevisiae deletion strains, locus YKL085W, strain MDH1 (second series), hits give low values 0.983 | S. cerevisiae deletion strains, locus YKL085W, strain MDH1, hits give low values 0.983 | S. cerevisiae deletion strains, locus YKL160W, strain elf1, hits give low values 1.03 | S. cerevisiae deletion strains, locus YKL190W, strain CNB1, hits give low values 1 | S. cerevisiae deletion strains, locus YKR001C, strain vps1, hits give low values 0.988 | S. cerevisiae deletion strains, locus YKR026C, strain gcn3, hits give low values 0.976 | S. cerevisiae deletion strains, locus YKR091W, strain srl3, hits give low values 1.01 | S. cerevisiae deletion strains, locus YLL001W, strain dnm1, hits give low values 0.971 | S. cerevisiae deletion strains, locus YLL026W, hits give low values 0.98 | S. cerevisiae deletion strains, locus YLL041C, strain sdh2, hits give low values 1 | S. cerevisiae deletion strains, locus YLR027C, strain aat2, hits give low values 0.997 | S. cerevisiae deletion strains, locus YLR039C, strain RIC1, hits give low values 0.971 | S. cerevisiae deletion strains, locus YLR058C, strain SHM2, hits give low values 0.991 | S. cerevisiae deletion strains, locus YLR102C, strain apc9, hits give low values 0.995 | S. cerevisiae deletion strains, locus YLR113W, strain HOG1, hits give low values 0.979 | S. cerevisiae deletion strains, locus YLR221C, strain rsa3, hits give low values 0.96 | S. cerevisiae deletion strains, locus YLR258W, strain gsy2, hits give low values 1 | S. cerevisiae deletion strains, locus YLR262C, strain YPT6 (second series), hits give low values 1 | S. cerevisiae deletion strains, locus YLR262C, strain YPT6, hits give low values 0.968 | S. cerevisiae deletion strains, locus YLR268W, strain sec22, hits give low values 0.971 | S. cerevisiae deletion strains, locus YLR320W, strain mms22, hits give low values 0.945 | S. cerevisiae deletion strains, locus YLR330W, strain CHS5, hits give low values 0.988 | S. cerevisiae deletion strains, locus YLR342W, strain FKS1 (second series), hits give low values 1.02 | S. cerevisiae deletion strains, locus YLR342W, strain FKS1, hits give low values 1.01 | S. cerevisiae deletion strains, locus YLR357W, strain rsc2, hits give low values 1.01 | S. cerevisiae deletion strains, locus YLR370C, strain arc18, hits give low values 0.992 | S. cerevisiae deletion strains, locus YLR371W, strain rom2, hits give low values 0.983 | S. cerevisiae deletion strains, locus YLR384C, strain iki3, hits give low values 0.983 | S. cerevisiae deletion strains, locus YLR418C, strain cdc73, hits give low values 0.959 | S. cerevisiae deletion strains, locus YML016C, strain PPZ1, hits give low values 0.987 | S. cerevisiae deletion strains, locus YML032C, strain rad52, hits give low values 0.99 | S. cerevisiae deletion strains, locus YML120C, strain ndi1, hits give low values 0.972 | S. cerevisiae deletion strains, locus YML124C, strain tub3, hits give low values 0.979 | S. cerevisiae deletion strains, locus YMR058W, strain fet3, hits give low values 0.976 | S. cerevisiae deletion strains, locus YMR078C, strain ctf18, hits give low values 0.986 | S. cerevisiae deletion strains, locus YMR125W, strain sto1, hits give low values 0.999 | S. cerevisiae deletion strains, locus YMR129W, hits give low values 0.98 | S. cerevisiae deletion strains, locus YMR205C, strain PFK2, hits give low values 0.967 | S. cerevisiae deletion strains, locus YMR223W, strain ubp8, hits give low values 0.996 | S. cerevisiae deletion strains, locus YMR231W, strain pep5, hits give low values 0.991 | S. cerevisiae deletion strains, locus YMR263W, strain SAP30, hits give low values 1.01 | S. cerevisiae deletion strains, locus YMR307W, strain GAS1, hits give low values 0.994 | S. cerevisiae deletion strains, locus YNL067W, strain RPL9B, hits give low values 1.03 | S. cerevisiae deletion strains, locus YNL071W, strain lat1, hits give low values 0.985 | S. cerevisiae deletion strains, locus YNL128W, strain TEP1, hits give low values 1 | S. cerevisiae deletion strains, locus YNL153C, strain GIM3, hits give low values 0.995 | S. cerevisiae deletion strains, locus YNL183C, strain NPR1, hits give low values 0.926 | S. cerevisiae deletion strains, locus YNL209W, strain ssb2, hits give low values 0.974 | S. cerevisiae deletion strains, locus YNL233W, strain BNI4, hits give low values 0.988 | S. cerevisiae deletion strains, locus YNL248C, strain rpa49, hits give low values 1.03 | S. cerevisiae deletion strains, locus YNL250W, strain rad50, hits give low values 0.986 | S. cerevisiae deletion strains, locus YNL271C, strain bni1, hits give low values 0.984 | S. cerevisiae deletion strains, locus YNL298W, strain CLA4, hits give low values 0.981 | S. cerevisiae deletion strains, locus YNL307C, strain MCK1, hits give low values 0.985 | S. cerevisiae deletion strains, locus YNL322C, strain KRE1 (second series), hits give low values 1.02 | S. cerevisiae deletion strains, locus YNL322C, strain KRE1, hits give low values 0.999 | S. cerevisiae deletion strains, locus YNR049C, strain mso1, hits give low values 0.997 | S. cerevisiae deletion strains, locus YNR052C, strain pop2, hits give low values 0.992 | S. cerevisiae deletion strains, locus YOL006C, strain TOP1, hits give low values 0.959 | S. cerevisiae deletion strains, locus YOL012C, strain htz1 0.726 | S. cerevisiae deletion strains, locus YOL147C, strain pex11, hits give low values 0.995 | S. cerevisiae deletion strains, locus YOR001W, strain rrp6, hits give low values 0.938 | S. cerevisiae deletion strains, locus YOR061W, strain CKA2, hits give low values 0.994 | S. cerevisiae deletion strains, locus YOR069W, strain VPS5, hits give low values 0.992 | S. cerevisiae deletion strains, locus YOR070C, strain gyp1, hits give low values 1 | S. cerevisiae deletion strains, locus YOR080W, strain dia2, hits give low values 1 | S. cerevisiae deletion strains, locus YOR083W, strain WHI5, hits give low values 1 | S. cerevisiae deletion strains, locus YOR106W, strain vam3, hits give low values 1.04 | S. cerevisiae deletion strains, locus YOR136W, strain idh2, hits give low values 0.983 | S. cerevisiae deletion strains, locus YOR144C, strain elg1, hits give low values 0.981 | S. cerevisiae deletion strains, locus YOR184W, strain ser1, hits give low values 0.989 | S. cerevisiae deletion strains, locus YOR231W, strain MKK1, hits give low values 0.957 | S. cerevisiae deletion strains, locus YOR265W, strain rbl2, hits give low values 0.99 | S. cerevisiae deletion strains, locus YOR270C, strain vph1, hits give low values 0.945 | S. cerevisiae deletion strains, locus YOR290C, strain snf2, hits give low values 1.02 | S. cerevisiae deletion strains, locus YOR316C, strain cot1, hits give low values 0.989 | S. cerevisiae deletion strains, locus YPL051W, strain arl3, hits give low values 1.02 | S. cerevisiae deletion strains, locus YPL055C, strain LGE1, hits give low values 1.02 | S. cerevisiae deletion strains, locus YPL078C, strain atp4, hits give low values 1.02 | S. cerevisiae deletion strains, locus YPL106C, strain sse1, hits give low values 1.02 | S. cerevisiae deletion strains, locus YPL240C, strain hsp82, hits give low values 0.985 | S. cerevisiae deletion strains, locus YPL241C, strain CIN2, hits give low values 1.03 | S. cerevisiae deletion strains, locus YPL256C, strain CLN2, hits give low values 0.959 | S. cerevisiae deletion strains, locus YPR119W, strain clb2, hits give low values 0.994 | S. cerevisiae deletion strains, locus YPR141C, strain kar3, hits give low values 0.983 | S. cerevisiae deletion strains, locus YPR163C, strain tif3, hits give low values 0.985 | S. cerevisiae deletion strains, locus YPR167C, strain met16, hits give low values 0.982 | S. cerevisiae deletion strains, strain wtn01, hits give low values 0.99 | S. cerevisiae strains, strain wild type, hits give low values 1.02

Source: PubChem BioAssay AID1159580 (chemical genetic matrix, 2015)
